This is a sample that favours compounds with a hit; in the whole collection about 1.3% have one here.
NR5A2 inv ag – inverse agonists of human LRH-1 (NR5A2) | HEK293T StAR-luciferase reporter, LRH-1 transfected, 24 h | inhibition, % at 3.6 µM | hit rate 0.13% among 360,000 | AID 602396;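 active = inhibition above the mean inhibition of all tested compounds plus 3 SD, cut at about 73% in these data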;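 also: 0% = DMSO wells and 100% = reporter-only cells lacking LRH-1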
NCOA2 inhibitor – human SRC2 (NCOA2) inhibition; Q15596; HEK293 GAL4-SRC2 luciferase reporter, luminescence; inhibition, % at 9 µM; hit rate 0.17% among 370,000; AID 651957;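 active = inhibition above the mean inhibition of all tested compounds plus 3 SD, set per campaign, cut at about 52% in these data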;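 also: 0% = DMSO treated cells and 100% = cells given Gossypol at 36 µM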
Gli-Sufu block – blocks Gli-Sufu signaling in a luciferase reporter. Sufu-KO-LIGHT fibroblasts, Gli luciferase reporter luminescence. inhibition, % at 5 µM. hit rate 0.74% among 340,000;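 active = inhibition above about 55%, limit read from the data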;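 also: 0% = DMSO-treated cells and 100% = wells with medium but no cells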
NCOA1 inh – inhibits human SRC1 coactivator | Q15788 | HEK293 GAL4-SRC1 luciferase reporter, luminescence | inhibition, % at 3.6 µM | hit rate 0.12% among 360,000;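 active = inhibition above the campaign mean plus 3 SD, with each screening campaign given its own cutoff, cut at about 60% in these data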;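 also: 0% = DMSO treated cells and 100% = gossypol at 36 µM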
COUP-TFII inh – blocks human COUP-TFII nuclear receptor | HEK293T NGFI-A luciferase reporter, luminescence | inhibition, % at 8.6 µM | hit rate 0.7% among 370,000;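 active = inhibition above a per-plate cutoff, mean inhibition of test wells between control levels plus 3 SD, cut at about 38% in these data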;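 also: cells cotransfected with COUP-TFII expression vector driving the NGFI-A reporter; 0% = median of COUP-TF2 test wells and 100% = reporter-only cells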
NCOA3 inh – inhibits human SRC3 coactivator | Q9Y6Q9 | HEK293 GAL4-SRC3 luciferase reporter, luminescence | inhibition, % at 3.6 µM | hit rate 0.17% among 360,000 | AID 588352;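 active = inhibition above a per-campaign cutoff, the mean of all compounds plus 3 SD, cut at about 60% in these data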;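 also: 0% = DMSO-treated cells and 100% = gossypol-treated cells at 36 µM; higher means less SRC3-driven luciferase light from the GAL4 reporter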
Gal4-VP16 ctr – inhibits VP16 reporter, flagging COUP-TFII antagonist hits; shares compounds with COUP-TFII inh; HEK293 Gal4-VP16 luciferase reporter, luminescence; inhibition, % at 8.5 µM; hit rate 25% among 2,500; AID 687007; in the data active = inhibition above about 13%
NR2F2 inh conf – COUP-TFII (NR2F2) inhibition, confirmation assay; inhibition, % at 8.5 µM; hit rate 45% among 2,500; HEK293 NGFI-A luciferase reporter, luminescence; shares compounds with COUP-TFII inh; AID 687008;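 active = mean inhibition over three repeats above a set limit taken from the earlier primary screen, cut at about 38% in these data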;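 also: 100% = cells given the luciferase reporter alone without the COUP-TF2 vector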
The depositor's hits bear a star; nt = no result shown; ! = not active in a repeat.

SMILES	NR5A2 inv ag	NCOA2 inhibitor	Gli-Sufu block	NCOA1 inh	COUP-TFII inh	NCOA3 inh	Gal4-VP16 ctr	NR2F2 inh conf
C/C(=N\NC(N)=S)c1ccccc1	32.4	2.9	2.2	-13.9	2.9	12.9	nt	nt
C[C@@H]1CCN(C2CC2)S(=O)(=O)c2c(cccc2N2CC[C@@H](O)C2)O1	nt	-2.3	nt	nt	-2.5	nt	nt	nt
Cc1cc(-c2n[nH]c(=S)n2N=Cc2ccc(-c3ccccc3)cc2)n[nH]1	nt	-18.4	nt	nt	5.2	nt	nt	nt
CCCC1CCC2(CCCN2CCOC(=S)Nc2ccccc2Br)CC1 (stereo not drawn)	nt	nt	nt	nt	26.4	nt	nt	nt
CCc1ccc(-c2nc(CN3CCCC(C(=O)NCCc4ccc(OC)c(OC)c4)C3)c(C)o2)cc1 (stereo not drawn)	-4.9	28.0	1.4	-30.6	49.3*	-10.2	2.7	13.6
O=[N+]([O-])c1ccc(N2CCN(c3ccc([N+](=O)[O-])cc3CO)CC2)c(CO)c1	22.7	16.0	5.4	19.1	60.3*	-14.4	1.2	20.8
COc1cc(NC(=O)c2cc3c(C)nc4ccccc4c3o2)cc(OC)c1OC	24.6	-14.0	24.4	14.3	-4.1	17.3	nt	nt
CC(=O)c1cc(-c2ccccc2)c(=O)n2c1CCC2	nt	20.5	nt	nt	1.6	nt	nt	nt
C#CCCCN([C@H](C(=O)OC)C(C)C)S(=O)(=O)c1ccc(F)cc1Br	nt	9.4	nt	nt	16.2	nt	nt	nt
N#C/C(=C/c1ccc(N2CCCC2)c([N+](=O)[O-])c1)c1nc2ccccc2[nH]1	-28.4	-7.4	-29.6	-21.9	-4.3	-16.1	nt	nt
Cc1ccc(Nc2nc(-c3ccc(S(=O)(=O)N4CCOCC4)cc3)cs2)cc1	21.1	9.1	5.6	11.2	37.8*	8.9	-0.1	18.2
Cc1ccc(-c2[nH]c3ccccc3c2SCCNC(=O)c2ccc(S(=O)(=O)N3CCOCC3)cc2)cc1	28.4	-6.4	5.6	-24.5	47.3*	12.7	-8.2	-7.8
O=C(Cc1coc2cc3c(cc12)CCC3)OCC(=O)N1CCCC1=O	12.5	54.2*	1.2	11.4	44.5*	25.6	28.0*	13.3
CC(=NNc1ccc2ccccc2n1)c1ccccn1	nt	38.2	nt	nt	58.8*	nt	33.6*	73.7*
CN(CCO)C1CN(Cc2cn(Cc3ccccc3F)nn2)S(=O)(=O)C1 (stereo not drawn)	nt	4.4	nt	nt	-4.0	nt	nt	nt
Cn1nc(C(C)(C)C)cc1C(=O)N1CCCCC1c1cc(C(=O)NCc2ccc(F)cc2)no1 (stereo not drawn)	16.9	0.5	nt	4.2	38.5*	-4.1	2.7	16.8
Cc1ccc(-c2nnc(N3CCC(C)CC3)c3ccccc23)cc1	-17.8	-24.0	34.5	6.6	4.5	4.2	nt	nt
CC1C/C(=C\c2cccnc2)C(=O)/C(=C/c2cccnc2)C1 (stereo not drawn)	55.6	80.3*	-5.9	-198.5	95.6*	11.0	90.7*	105.1*
CCCCOc1ccc(C(=O)NC2CCCCN(Cc3ccc(C)cc3)C2=O)cc1 (stereo not drawn)	nt	19.0	nt	nt	39.5*	nt	-11.6	25.3
Clc1cc(Cl)cc(CNC2CCC23CCCCC3)c1 (stereo not drawn)	nt	nt	nt	nt	-1.4	nt	nt	nt
C=CCOc1ccc(CN(C)C(=O)CNC(=O)c2ccc(-c3ccccc3)cc2)cc1	21.5	12.2	-10.4	1.3	46.6*	5.7	1.1	35.8
COc1ccccc1C(=O)Nc1nc2ccccc2s1	66.1	86.5*	67.4*	70.7*	90.8*	73.7*	78.4*	96.8*
COC(=O)[C@H]1C[C@@]2(C3C=CC=C3)c3ccccc3N[C@H]2N1	nt	10.9	nt	nt	-17.7	nt	nt	nt
O=C(CCCOc1ccccc1)Nc1ccc(Cl)c(S(=O)(=O)N2CCOCC2)c1	21.2	32.3	7.6	12.0	49.2*	17.6	8.5	28.4
COc1ccc2cc3c(N)nn(C(=O)c4ccccc4Cl)c3nc2c1	50.3	39.0	-22.5	74.1*	45.2*	60.4	23.0*	35.9
SMILES	NR5A2 inv ag	NCOA2 inhibitor	Gli-Sufu block	NCOA1 inh	COUP-TFII inh	NCOA3 inh	Gal4-VP16 ctr	NR2F2 inh conf
CCOc1ccc2[nH]c3c(NCCc4ccc(OC)c(OC)c4)ncnc3c2c1	-0.8	-10.3	14.6	-29.2	49.3*	16.4	-10.7	4.6
CC[C@H](CCC(=O)N(c1ccccc1)c1ccccc1)c1ccc(C)cc1	nt	-0.4	nt	nt	11.9	nt	nt	nt
O=C(Nc1ccc(N2CCOCC2)nc1)c1ccc(C(F)(F)F)cc1	1.2	23.5	1.5	7.6	48.7*	18.6	9.8	34.7
CN=c1scc(-c2cccs2)n1/N=C/c1ccccc1O	98.3*	88.1*	81.2*	92.3*	94.4*	92.7*	87.8*	107.9*
CCOc1ccc(CCNC(=O)c2ccc3[nH]ccc3c2)cc1OCC	nt	nt	nt	nt	40.6*	nt	-11.6	13.1
O=C(CN1C(=O)c2ccccc2S1(=O)=O)c1ccc2c(c1)OCCO2	62.4	88.8*	93.6*	81.9*	88.9*	85.4*	82.6*	99.3*
COc1ccc(C(=O)N(C)C(C)c2nccs2)cc1OC1CCN(C(C)=O)CC1 (stereo not drawn)	25.4	-27.1	nt	9.0	1.6	-0.5	nt	nt
O=C(OC12CCCN(C1)/C(=C/c1ccncc1)C2)c1ccccc1 (stereo not drawn)	nt	7.0	nt	nt	44.6*	nt	12.4	35.8
O=C(Nc1ccccc1Cl)N1CCCN(c2nc(-c3ccccc3)ns2)CC1	-16.4	24.1	19.2	15.8	9.0	19.9	nt	nt
Cc1cc(C(=O)Nc2ccc(Cl)c(Cl)c2)n(-c2ccccc2)n1	nt	3.5	nt	nt	2.5	nt	nt	nt
Cc1ccc(S(=O)(=O)c2cccc(S(=O)(=O)N3CCCC3)c2)cc1S(=O)(=O)N1CCCC1	4.1	28.5	19.6	15.9	61.2*	12.7	10.7	24.1
COc1cccc(N(C(=O)c2snc(C(N)=O)c2N)C(C(=O)NCC2CCCO2)c2cccs2)c1 (stereo not drawn)	-10.1	-16.3	-2.9	0.6	13.4	-1.6	nt	nt
C=CCn1c(COc2ccc(C)cc2)nnc1SCc1ccc([N+](=O)[O-])cc1	nt	-11.9	nt	nt	10.9	nt	nt	nt
Cc1cc(=O)n(-c2ccc(O)cc2)[nH]1	18.1	20.0	-1.1	12.9	41.5*	32.0	-5.3	-15.3
Cc1csc2ncnc(N3CCN(C(=O)Nc4ccc(OC(F)(F)F)cc4)CC3)c12	-1.5	40.6	15.7	-6.9	38.9*	32.0	6.3	27.6
O=C(Nc1ccc(Cl)cc1)N1CCN(Cc2nc3ccccc3c(=O)[nH]2)CC1	nt	-15.0	nt	nt	1.3	nt	nt	nt
